Hit rate of the full screen: of about 360,000 compounds, about 1,100 (0.31%) were called active. What follows is part of a selection rich in actives, with near analogues and random picks from the rest. Values without a mark were called inactive. No stated cut-off is given here; in the data, active means activity change above about 30% (passing the limit was not always enough); inactive means the rest.
Each compound was assayed against Hepatocyte nuclear factor 4-alpha (Homo sapiens) (UniProt P41235) (assay: HNF4-alpha DNA association modulation – biochemical, fluorescence polarization, FITC-DNA, primary screen (AID 1224865)). Settings: HNF4a-FITC DNA binding, 1 h, at 10 µM, stronger effect = higher value.
Hepatocyte nuclear factor 4-alpha (Homo sapiens), sequence (P41235 whole entry, looked up): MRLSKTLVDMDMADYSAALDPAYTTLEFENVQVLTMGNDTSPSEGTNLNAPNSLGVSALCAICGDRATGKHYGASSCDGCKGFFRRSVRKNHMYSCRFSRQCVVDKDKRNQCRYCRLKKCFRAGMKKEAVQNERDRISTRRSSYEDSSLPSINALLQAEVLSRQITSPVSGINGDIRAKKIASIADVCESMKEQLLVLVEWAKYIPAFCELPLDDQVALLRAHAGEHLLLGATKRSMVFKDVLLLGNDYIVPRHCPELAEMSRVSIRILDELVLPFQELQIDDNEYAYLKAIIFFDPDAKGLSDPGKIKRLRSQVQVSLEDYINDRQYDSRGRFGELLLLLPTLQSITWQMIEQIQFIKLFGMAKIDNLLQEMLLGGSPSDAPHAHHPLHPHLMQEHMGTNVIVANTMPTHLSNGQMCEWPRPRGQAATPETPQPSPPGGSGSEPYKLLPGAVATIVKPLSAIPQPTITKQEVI

First: O=C(COC(=O)CSc1ccccc1)Nc1ccc(F)cc1F
Second: CCOC(=O)c1cccc(NC(=O)c2ccc(F)cc2F)c1
The activity change of the first is lower: -1.87% for the first, 7% for the second.

Compared with CC1C(=O)Nc2ccccc2N1C(=O)c1ccc(F)cc1F (stereo not drawn), Cc1ccccc1CN1CCN(C(=O)c2cccc(F)c2)CC1 is higher in activity change: 2.72% for the first, 3.17% for the second.

Going from O=C(NCc1ccncc1)c1cccc(NS(=O)(=O)c2ccc(F)c(F)c2)c1 to Cc1ccc(N2C(=O)C(CC(=O)Nc3cccc(F)c3)N(CCc3ccncc3)C2=O)cc1 (stereo not drawn), the activity change rises from -3.8% to 0.66%.

Going from CC1C(=O)N2CCCc3cc(S(=O)(=O)NCc4ccc(F)cc4)cc1c32 (stereo not drawn) to Cc1noc(C)c1S(=O)(=O)Nc1ccc(C(=O)N2CCN(c3ccc(F)cc3)CC2)cc1, the activity change rises from -0.59% to 1.2%.

Going from CCn1nnc(NC(=O)c2c(OC)cccc2OC)n1 to COc1cc(O)c2c(=O)c3c(O)c(O)ccc3oc2c1OC, the activity change rises from 0.86% to 3.57%.

First: CC(C)CC(=O)Nc1ccc(Cc2ccncc2)cc1
Second: COc1ccc(Cn2cccc(NC(=O)Nc3ccc(C#N)cc3)c2=O)cc1
The activity change of the first is higher: 1.88% for the first, -3.37% for the second.

Going from C=CCn1c(SCC(=O)NC23CC4CC(CC(C4)C2)C3)nc(O)cc1=O to C=CCn1c(SCc2cccc(F)c2)nc2cc(C(=O)N3CCC(C(N)=O)CC3)ccc2c1=O, the activity change falls from 2.14% to 2.05%.

First: Cc1ccc2[nH]c(=O)c(CN(CCCN(C)C)C(=O)Nc3cccc(Cl)c3)cc2c1
Second: Cc1ccc(C)c(C(=O)COC(=O)Cn2[nH]c(=O)c3ccccc3c2=O)c1
The activity change of the first is higher: 4.9% for the first, -0.2% for the second.

Going from COC(=O)c1ccc(C(=O)OC)c(NC(=S)N2CCN(c3ccc(F)cc3)CC2)c1 to CC1CCN(c2ccc3c(c2)S(=O)(=O)c2cc(C(=O)O)ccc2C3=O)CC1, the activity change rises from -1.17% to 14.3%.

First: COC(=O)c1c(NC(=O)CN2CCN(S(=O)(=O)c3ccccc3[N+](=O)[O-])CC2)sc2c1CCC(C)C2 (stereo not drawn)
Second: Cc1ccc(S(=O)(=O)N2CCC(C)CC2)cc1C(=O)NCc1ccccn1
The activity change of the first is lower: 0.7% for the first, 0.82% for the second.

Compared with O=S(=O)(Cc1ccccc1)c1nc2ccccc2n1Cc1ccccn1, Oc1ccc(/C=N/N(Cc2ccccc2)c2ccccc2)cc1 is higher in activity change: -0.31% for the first, -0.08% for the second.

Compared with CC1=CC2=NC(=O)/C(=C/c3coc4ccccc4c3=O)C(=N)N2O1, Cc1sc2nc(-c3ccccc3F)oc(=O)c2c1C is lower in activity change: 6.6% for the first, 0.82% for the second.

First: Cc1ccc(CC2S/C(=C(/C#N)C(=O)N3CCOCC3)N(c3ccccc3)C2=O)cc1 (stereo not drawn)
Second: O=C(Cn1[nH]c(=O)c2ccccc2c1=O)Nc1cccc(-c2nnc3n2CCCCC3)c1
The activity change of the first is lower: 0.2% for the first, 1.84% for the second.

First: CCN(CC(=O)NCc1cccs1)C(=O)/C=C/c1ccc(C)cc1
Second: CCCCOC(=O)Nc1nnc(CC(=O)NCc2ccccc2)s1
The activity change of the first is higher: 0.98% for the first, -1.39% for the second.

Going from COc1cccc(-c2ccc3c(c2)S(=O)(=O)c2cccc(C(=O)O)c2C3=O)c1OC to COc1ccccc1C(=O)N1CCN=C1SCc1cccnc1, the activity change rises from 1.88% to 2.47%.

Going from Cc1nn(Cc2ccc(C(=O)N3N=C(C(F)F)CC3(O)C(F)F)cc2)c(C)c1[N+](=O)[O-] (stereo not drawn) to Cc1cccc(C)c1NC(=O)C(c1ccc(C(F)(F)F)cc1)n1c(=O)c(-c2ccco2)nc2ccccc21 (stereo not drawn), the activity change rises from 1.52% to 26.7%.

First: CN(C)c1ccc(/C=C2\NC(=S)N(Cc3ccccc3)C2=O)cc1
Second: COc1cc(=O)[nH]c(=O)n1C(=O)Cc1ccccc1
The activity change of the first is higher: 128% for the first, 2.22% for the second.

Compared with CC1CCCCC1NC(=O)C1CCCN1S(=O)(=O)c1cccc2nsnc12 (stereo not drawn), O=C(OC(C(=O)NC1CCCC1)c1ccc(F)cc1)c1ccno1 (stereo not drawn) is higher in activity change: -0.79% for the first, -0.09% for the second.

First: Cc1cccc(C)c1NC(=O)C(c1cccc2ccccc12)n1c(=O)c(-c2ccco2)nc2ccccc21 (stereo not drawn)
Second: CCOc1[nH]n(-c2ccc(Cl)cc2)c(=O)c1C=Nc1ccc(O)cc1
The activity change of the first is higher: 32.4% for the first, -5.55% for the second.

Going from Nc1c(N(CCCO)C(=O)C2CCCC2)c(=O)[nH]c(=O)n1Cc1ccccc1 to O=C(CCc1nnc2ccc(NCCCN3CCCC3=O)nn12)NCc1ccccc1Cl, the activity change rises from -0.45% to 1.08%.

Compared with CCc1nnc(NC(=O)c2ccco2)s1, COc1ccc(CCNC(=O)C(=O)NCC2OCCN2S(=O)(=O)c2cccs2)cc1OC (stereo not drawn) is higher in activity change: 0.04% for the first, 5.44% for the second.

Going from NC(=O)C1(Nc2ccc([N+](=O)[O-])cc2)CCCC1 to COC(=O)c1ccccc1N=NNc1ccc([N+](=O)[O-])cc1, the activity change falls from -1.78% to -3.24%.

For O=C1CSC(c2cccc(F)c2)N1c1ccc(O)cc1 (stereo not drawn), the activity change was 1.06%.

For O=C(COC(=O)c1ccc(F)cc1F)Nc1ncccn1, the activity change was 38.7% (active).
COc1cccc(OC)c1C(=O)Nc1ccc(Cc2ccncc2)cc1 was tested, and the activity change was 41.2% (active).
Cc1ccc(CSCC2Nc3ccc(C(=O)N4CCN(c5ccc(F)cc5)CC4)cc3NC2=O)cc1 (stereo not drawn) was tested, and the activity change was 37.8% (active).
In the case of O=C1Nc2cc(C(=O)N3CCN(c4ccc(F)cc4)CC3)ccc2NC1CSCc1cccc(F)c1 (stereo not drawn), the activity change is reported as 102% (active).
O=C1/C(=C/c2coc3ccc(O)cc3c2=O)SC(=S)N1c1ccccc1 was tested, and the activity change was 55.6% (active).
With Cc1ccc(CNC(=O)c2cccc3c2C(=O)c2ccc(N4CCC(C)CC4)cc2S3(=O)=O)cc1 the activity change was 45.8% (active).
For COc1cc(/C=C2/SC(=S)N(Cc3ccccc3)C2=O)cc(OC)c1O, the activity change was 48.1% (active).
For O=C(NC1CCCCC1)C(c1cc2ccccc2o1)n1c(=O)c(-c2ccco2)nc2ccccc21 (stereo not drawn), the activity change was 45.8% (active).
In the case of Oc1ccc(N=Cc2c(O)ccc3ccccc23)cc1, the activity change is reported as 72% (active).
For Cc1ccc(-c2csc(NC(=O)Cn3[nH]c(=O)c4ccccc4c3=O)n2)cc1, the activity change was 50% (active).
With CCc1ccc2nc3sc(C(=O)Nc4nnc(CC)s4)c(N)c3cc2c1 the activity change was 45.1% (active).
In the case of COc1cc(N=Cc2c(O)c3ccccc3oc2=O)c(OC)cc1Cl, the activity change is reported as 98.2% (active).
O=[N+]([O-])c1ccc(N=NNc2ccc([N+](=O)[O-])cc2)cc1 was tested, and the activity change was 54.8% (active).

From PubChem BioAssay AID1224865 (Sanford-Burnham Center for Chemical Genomics, 2016)
